Results: PubChem BioAssay
Unmarked numbers belong to inactive results. Activity calls are given as the source filed them. Cut-off read from the data, not from the text of the source, unless noted: active = inhibition above about 42%; inactive = the rest.

Assays:
[1] = StAR promoter reporter inhibitors, counter-screen for LRH-1 inverse agonist project, cell-based, luminescence, high throughput (AID 651611; in the data active = inhibition above about 28%); details: StAR promoter luciferase reporter counterscreen, at 3.6 µM, hits give high values
[2] = target: Nuclear receptor subfamily 5 group A member 2 (Homo sapiens) (UniProt O00482); experiment: NR5A2 activity suppression in reporter cells – cell-based, luminescence, confirmation (AID 651613); details: cell-based LRH-1 luciferase reporter, inverse agonism; at 3.6 µM; hits give high values;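 note: HEK293T cells co-transfected with LRH-1 and StAR promoter luciferase reporter; 0% = vehicle wells and 100% = parental cells lacking receptor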
Sequence of Nuclear receptor subfamily 5 group A member 2 (Homo sapiens) (O00482 whole entry, looked up): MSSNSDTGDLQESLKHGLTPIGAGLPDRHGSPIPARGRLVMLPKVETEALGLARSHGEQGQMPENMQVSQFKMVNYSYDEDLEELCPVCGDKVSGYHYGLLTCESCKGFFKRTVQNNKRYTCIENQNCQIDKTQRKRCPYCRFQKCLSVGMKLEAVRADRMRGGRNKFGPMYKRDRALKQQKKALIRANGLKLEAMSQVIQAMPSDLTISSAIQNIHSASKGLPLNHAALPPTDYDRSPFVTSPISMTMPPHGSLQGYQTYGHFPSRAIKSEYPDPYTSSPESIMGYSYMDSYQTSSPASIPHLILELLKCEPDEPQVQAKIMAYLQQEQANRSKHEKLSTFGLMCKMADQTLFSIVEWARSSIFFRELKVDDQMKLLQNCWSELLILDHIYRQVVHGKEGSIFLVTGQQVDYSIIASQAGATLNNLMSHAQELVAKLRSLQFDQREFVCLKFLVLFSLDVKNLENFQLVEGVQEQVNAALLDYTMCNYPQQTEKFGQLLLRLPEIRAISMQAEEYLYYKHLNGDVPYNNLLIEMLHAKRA

[3] = target: Steroidogenic factor 1 (Homo sapiens) (UniProt Q13285); experiment: inverse agonism at SF1 nuclear receptor – cell-based, luminescence, high throughput, counter-screen for LRH-1 inverse agonist project (AID 651614; in the data active = inhibition above about 44%;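 note: cells cotransfected with StAR promoter reporter and SF1 expression vector; 0% = vehicle on cells with receptor and 100% = vehicle on cells lacking receptor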); details: cell-based SF1 luciferase reporter, at 3.6 µM, hits give high values
Sequence of Steroidogenic factor 1 (Homo sapiens) (Q13285 whole entry, looked up, the tested form may be a part): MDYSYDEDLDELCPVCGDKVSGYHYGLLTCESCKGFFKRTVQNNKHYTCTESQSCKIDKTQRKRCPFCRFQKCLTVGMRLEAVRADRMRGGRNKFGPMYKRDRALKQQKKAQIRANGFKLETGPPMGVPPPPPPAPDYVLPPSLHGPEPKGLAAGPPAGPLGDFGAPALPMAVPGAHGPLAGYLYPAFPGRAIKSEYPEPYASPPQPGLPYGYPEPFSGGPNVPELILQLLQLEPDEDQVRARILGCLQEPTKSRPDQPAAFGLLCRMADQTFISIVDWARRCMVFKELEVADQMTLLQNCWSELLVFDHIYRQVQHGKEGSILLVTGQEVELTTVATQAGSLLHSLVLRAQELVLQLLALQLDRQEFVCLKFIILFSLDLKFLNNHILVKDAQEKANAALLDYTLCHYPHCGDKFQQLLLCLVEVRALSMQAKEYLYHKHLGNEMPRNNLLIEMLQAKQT

[4] = compounds suppressing VP16-driven luciferase signal – cell-based, luminescence, high throughput, counter-screen for LRH-1 inverse agonist project (AID 651615; in the data active = inhibition above about 33%); details: Gal4-VP16 luciferase reporter cells, at 3.6 µM, hits give high values

Structure (SMILES) | inhibition [1] | inhibition [2] | inhibition [3] | inhibition [4]
CC1CCCN(c2cc(N(C)CCO)c([N+](=O)[O-])c3nonc23)C1 (stereo unspecified) | 14.3% | 56.2% (active) | 43.2% (active) | 14.8%
CCn1cc(CN(C)S(=O)(=O)c2ccc3ccccc3c2)c(C)n1 | -0.8% | 50.9% (active) | 52.5% (active) | 40.2% (active)
COc1cc(NC(=O)c2ccc([N+](=O)[O-])o2)ccc1NC(=O)c1cccs1 | 30.9% (active) | 61.1% (active) | 61.9% (active) | -9.17%
COc1ccc(NC(=O)CSc2nc3nc(C)cc(C)c3c(=O)[nH]2)cc1 | 3.79% | 43.6% (active) | 48.5% (active) | -2.26%
CCN(CC)S(=O)(=O)c1cccc(NC(=O)CNc2cccc(S(=O)(=O)N3CCCC3)c2)c1 | 26.7% | 64.4% (active) | 59.8% (active) | 49.5% (active)
O=C(Cc1ccc(S(=O)(=O)N2CCCC2)s1)Nc1cccc([N+](=O)[O-])c1 | 7.13% | 51.3% (active) | 46.5% (active) | 1.81%
CC1CCC2(CC1)NC(=O)N(CC(=O)Nc1ccc(N3CCOCC3)cc1)C2=O (stereo unspecified) | 11.8% | 45.8% (active) | 37.4% | -8.77%
COc1cc2oc(-c3ccc(O)cc3)cc(=O)c2c(O)c1OC | 7% | 35.9% | 32.8% | -45.5%
CCOC(=O)c1c2c(n(Cc3ccccc3)c1C)C(=O)C(=O)c1ccccc1-2 | 48.7% (active) | 60.6% (active) | 71.6% (active) | 54.6% (active)
